Bioassay records: PubChem BioAssay, Broad Institute
PAX8 inh HTS – PAX8 transcriptional activity inhibition. RMG-I TPO-luciferase reporter, SteadyGlo, 24 h. inhibition, % at 12.6 µM. 360,000 compounds, 1.2% hits. AID 652154;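 active = mean replicate inhibition at least 60% with every replicate also reaching 60%; inconclusive = only one of the two criteria is met; inactive = mean below 60% and not all replicates reaching 60%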;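 note: luciferase light reporting Pax8 driven TPO promoter activity; plate controls were median of neutral control wells for no effect and mitoxantrone controls for full effect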
PGC1a acetyl inh – PGC1a acetylation modulation, inhibitor mode. U2OS PGC1a acetylation, AlphaScreen anti-acetyl-lysine; with virally co-expressed GCN5 acetyltransferase. inhibition, % at 15.6 µM. 350,000 compounds, 0.17% hits. AID 651687;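 active = every replicate shows inhibition of at least 40%; inconclusive = mean inhibition at least 40% but some replicate below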;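 note: 0% = neutral control wells and 100% = positive control wells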
Ecoli rRNA inh – selective bacterial rRNA inhibition in E. coli; E. coli WT GFP vs humanized-ribosome RFP mutants, fluorescence, 24 h; stronger effect = lower value; DMSO median 0, no signal -100; GFP signal change (wild-type ribosome), % (no concentration beside the values); 350,000 compounds, 1.6% hits; AID 720706;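 active = significant combined selectivity score with lowered wild-type GFP, culture density cut under 30%, mutant RFP and density less affected; inactive = any of these conditions unmet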
EWS-Fli block – blocks EWS/Fli oncoprotein-driven transcription | A673 NR0B1-luciferase reporter, viability-normalised | inhibition, % at 12.6 µM | 350,000 compounds, 0.67% hits | AID 651661;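 active = mean inhibition of at least 50% after viability correction, with every replicate also passing that limit; inconclusive = mean reaches 50% but only one of two replicates passes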;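 note: firefly luciferase signal divided by Alamar Blue viability fluorescence both relative to DMSO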
SIRT5 inh – blocks human SIRT5 desuccinylation of peptide; 330,000 compounds, 1.1% hits; inhibition, % at 15 µM; Q9NXA8; Purified SirT5, succinyl-peptide AMC, trypsin-coupled fluorescence; in the data active = inhibition above about 15%; inconclusive = no clear call, values can overlap the other calls
Target sequence (Q9NXA8 whole entry, looked up): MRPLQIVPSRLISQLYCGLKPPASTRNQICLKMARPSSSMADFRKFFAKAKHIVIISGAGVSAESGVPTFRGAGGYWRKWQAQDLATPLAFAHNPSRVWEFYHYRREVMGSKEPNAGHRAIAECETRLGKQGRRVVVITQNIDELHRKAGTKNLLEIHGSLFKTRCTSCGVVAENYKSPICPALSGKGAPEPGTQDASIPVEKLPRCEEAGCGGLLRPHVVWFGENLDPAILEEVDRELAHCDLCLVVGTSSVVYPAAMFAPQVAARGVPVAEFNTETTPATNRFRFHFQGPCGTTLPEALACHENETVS
LGR2 antag – blocks bursicon-induced cAMP signaling via Drosophila LGR2. AID 720647. inhibition, % at 9.99 µM. 380,000 compounds, 0.35% hits. HEK293 LGR2, CRE-luciferase, bursicon-stimulated, 4 h;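 active = drop in luminescence signal, shown as inhibition above about 50% in the replicate tests, limit read from the data, passing the limit was not always enough; inconclusive = probably only some replicates passing the limit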;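 note: agonist challenge used bursicon conditioned medium at about half maximal strength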
* = called active by the depositor. Compounds with a hit are over-represented: about 3.4% of the library has one in this group of screens.

What do the screens show for `c1ccc(CSc2nnc(-c3ccco3)o2)cc1`?
PAX8 inh HTS: -136; PGC1a acetyl inh: -7; Ecoli rRNA inh: 6; EWS-Fli block: -90; SIRT5 inh: -4; LGR2 antag: -47

How did O=C1C(Cl)=C(NC(=O)c2ccccc2)C(=O)C(Cl)=C1NC(=O)c1ccccc1 do in these assays?
PAX8 inh HTS: 80*; PGC1a acetyl inh: 16; Ecoli rRNA inh: 6; EWS-Fli block: 30; SIRT5 inh: -2; LGR2 antag: 0

What do the screens show for `COc1ccccc1NC(=O)C(=O)NNC(=O)COc1ccc2ccccc2c1`?
PAX8 inh HTS: 6; Ecoli rRNA inh: -21; EWS-Fli block: 7; SIRT5 inh: -3; LGR2 antag: 0

How did O=C(Cc1ccccc1)N1CC2(C1)[C@H](c1ccccc1)[C@H](CO)N2S(=O)(=O)Cc1ccccc1 do in these assays?
PAX8 inh HTS: 5; PGC1a acetyl inh: -13; Ecoli rRNA inh: -3; EWS-Fli block: -2; SIRT5 inh: -1; LGR2 antag: 1

What do the screens show for `COCCCOc1cc(NCc2ccccc2)c2ncn(C(C)C)c2c1`?
PAX8 inh HTS: -2; Ecoli rRNA inh: -8; EWS-Fli block: 10; LGR2 antag: 17

What do the screens show for `O=C(CSc1nnc(-c2ccccc2)n1-c1ccc(Cl)cc1)N/N=C/c1ccccc1C(=O)O`?
PAX8 inh HTS: 16; PGC1a acetyl inh: 45*; Ecoli rRNA inh: 5; EWS-Fli block: -2; SIRT5 inh: -4; LGR2 antag: 11

How did COc1ccc(C(=O)N/N=C/c2cc(Br)ccc2O)cc1OC do in these assays?
PAX8 inh HTS: 82*; PGC1a acetyl inh: 12; Ecoli rRNA inh: -38; EWS-Fli block: 29; SIRT5 inh: 2; LGR2 antag: 10

What do the screens show for `O=C(NC1CCCc2ccccc21)C1CCN(S(=O)(=O)c2cccc(C(F)(F)F)c2)CC1` (centres undefined)?
PAX8 inh HTS: 70*; Ecoli rRNA inh: 5; EWS-Fli block: 15; SIRT5 inh: 6; LGR2 antag: 8

Results for CO[C@H]1CN(C)C(=O)c2ccc(NC(C)=O)cc2OC[C@@H](C)N(CC2CCCCC2)C[C@H]1C ?
PAX8 inh HTS: 1; PGC1a acetyl inh: -1; Ecoli rRNA inh: 3; EWS-Fli block: 1; SIRT5 inh: -9; LGR2 antag: 5

How did C[C@H]1CN([C@@H](C)CO)S(=O)(=O)c2ccc(C#CC3CC3)cc2O[C@H]1CN(C)C(=O)c1ccccn1 do in these assays?
PGC1a acetyl inh: -4; Ecoli rRNA inh: -4; EWS-Fli block: 0; SIRT5 inh: 30*; LGR2 antag: -18

How did COCC(=O)Nc1ccc2c(c1)C(=O)N(C)[C@H]1CC[C@H](CC(=O)Nc3cn(C)nc3C)O[C@H]1CO2 do in these assays?
PAX8 inh HTS: -2; PGC1a acetyl inh: -4; Ecoli rRNA inh: 3; EWS-Fli block: 7; LGR2 antag: 6

What do the screens show for `O=C1N[C@H](c2ccccc2)COCc2cnnn2CC[C@H]1Cc1ccc(-c2ccccc2)cc1`?
Ecoli rRNA inh: -8

Results for CN(C)CCCCCCNC(=O)[C@@H]1C[C@@H]2C(=O)NCC(=O)N2[C@@H]1c1cccc(OCCO)c1 ?
PAX8 inh HTS: -53; EWS-Fli block: -25; SIRT5 inh: 18*

How did C/C(=N\Nc1cc(C)nc(-c2ccccc2O)n1)c1ccccc1 do in these assays?
PAX8 inh HTS: -44; PGC1a acetyl inh: 32; Ecoli rRNA inh: 7; EWS-Fli block: -35; SIRT5 inh: -1; LGR2 antag: 2

How did CNC(=O)C[C@@H]1CC[C@@H]2[C@H](COc3ccc(NC(=O)c4cc(F)cc(F)c4)cc3C(=O)N2C)O1 do in these assays?
PAX8 inh HTS: -12; PGC1a acetyl inh: -2; Ecoli rRNA inh: -1; EWS-Fli block: -9; SIRT5 inh: 16*; LGR2 antag: 16

How did C/C=C/c1cnc2c(c1)C(=O)N([C@H](C)CO)C[C@@H](C)[C@@H](CN(C)C(=O)Nc1ccc(F)cc1)O2 do in these assays?
PAX8 inh HTS: -17; PGC1a acetyl inh: 8; Ecoli rRNA inh: 4; EWS-Fli block: 7; SIRT5 inh: 1; LGR2 antag: 3

What do the screens show for `CN(CCO)S(=O)(=O)c1ccc2c(c1)C(=NO)c1cc(S(=O)(=O)N(C)CCO)ccc1-2`?
PAX8 inh HTS: 6; PGC1a acetyl inh: -14; Ecoli rRNA inh: -27*; EWS-Fli block: 2; SIRT5 inh: -1; LGR2 antag: 6

How did COc1ccccc1NC(=O)N(C)C[C@H]1Oc2ncc(C#CC(C)C)cc2C(=O)N([C@@H](C)CO)C[C@@H]1C do in these assays?
PAX8 inh HTS: 5; PGC1a acetyl inh: 4; Ecoli rRNA inh: -5; EWS-Fli block: -8; SIRT5 inh: 16*; LGR2 antag: -2

How did C[C@@H]1CCCCO[C@H](CN(C)Cc2ccncc2)[C@H](C)CN([C@H](C)CO)C(=O)c2cc(NC(=O)c3ccccc3)ccc2O1 do in these assays?
PAX8 inh HTS: 17; PGC1a acetyl inh: 13; Ecoli rRNA inh: -1; EWS-Fli block: 0; SIRT5 inh: 4; LGR2 antag: 7

How did C[C@H](CO)N1C[C@H](C)[C@H](CN(C)S(=O)(=O)c2cccs2)Oc2ccc(NC(=O)Nc3ccc(C(F)(F)F)cc3)cc2CC1=O do in these assays?
PAX8 inh HTS: 15; PGC1a acetyl inh: 2; Ecoli rRNA inh: 4; EWS-Fli block: 56*; SIRT5 inh: -10; LGR2 antag: 9

What do the screens show for `O=C(c1ccccn1)N1C[C@H]2[C@@H](c3ccccc31)[C@@H](CO)N2CC1CCCC1`?
Ecoli rRNA inh: 3

Results for COc1ccc(NC(=O)Nc2ccc3c(c2)C(=O)N([C@@H](C)CO)C[C@@H](C)[C@@H](CN(C)S(=O)(=O)c2ccc(C)cc2)O3)cc1 ?
PAX8 inh HTS: -15; PGC1a acetyl inh: 2; Ecoli rRNA inh: -2; EWS-Fli block: -3; SIRT5 inh: 19*; LGR2 antag: 10

What do the screens show for `CC(=O)N1CCc2c(sc(NC(=O)c3ccc([N+](=O)[O-])o3)c2C#N)C1`?
PAX8 inh HTS: 96*; PGC1a acetyl inh: -24; Ecoli rRNA inh: -5; EWS-Fli block: 5; SIRT5 inh: 3; LGR2 antag: -18

What do the screens show for `COc1ccc(CN2CCN(C(=O)c3cccc4ccccc34)CC2)c(OC)c1OC`?
PAX8 inh HTS: -6; PGC1a acetyl inh: -1; Ecoli rRNA inh: -5; EWS-Fli block: 6; SIRT5 inh: 15*; LGR2 antag: -12

How did CS(=O)(=O)N1CC(=O)N2[C@H](CO)[C@H](c3ccc(C#Cc4cccc(F)c4)cc3)[C@@H]2C1 do in these assays?
PGC1a acetyl inh: -10; Ecoli rRNA inh: 8; SIRT5 inh: -8; LGR2 antag: -23

How did CC=Cc1ccc2n(c1=O)C[C@@H]1[C@@H](CO)[C@H](C(=O)NCCC)[C@H]2N1C(=O)C1CCCC1 (mixture of isomers) do in these assays?
Ecoli rRNA inh: -1; EWS-Fli block: -1; SIRT5 inh: -19; LGR2 antag: 9

How did CCC(=O)N(C)C[C@@H]1Oc2ncc(-c3ccc(F)cc3)cc2C(=O)N([C@H](C)CO)C[C@H]1C do in these assays?
PGC1a acetyl inh: 4; Ecoli rRNA inh: 2; EWS-Fli block: -7; SIRT5 inh: 1; LGR2 antag: 3

How did CCS(=O)(=O)N[C@@H]1C=C[C@H](CC(=O)NC2Cc3ccccc3C2)O[C@H]1CO do in these assays?
PAX8 inh HTS: -4; PGC1a acetyl inh: 6; Ecoli rRNA inh: 1; EWS-Fli block: -1; SIRT5 inh: 0; LGR2 antag: -5

How did Cc1ccccc1/C=C/C(=O)c1ccc([N+](=O)[O-])o1 do in these assays?
PAX8 inh HTS: 24; Ecoli rRNA inh: -55; EWS-Fli block: 71*; SIRT5 inh: 1; LGR2 antag: 92*
